# Source: PubChem BioAssay (NCI)
# The panel holds about 83,000 compounds, 20% with a hit somewhere; the sample as a whole holds those more often.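 How to read the values: 0–100, growth inhibition (40 = 60% inhibited); 0, no net growth; -100 to 0, cell death (-40 = 40% of starting cells died; -100 = all dead).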 Activity calls are given as the source filed them. The calls were made as follows: active = growth percent below 10; inactive = the rest.
# System: MDA-MB-468 breast
# Assay: NCI-60 one-dose screen, 48 h (100 = growth as untreated, 0 = no growth, -100 = all killed)
# Conditions: 10 µM unless noted
row,SMILES,growth
1,Nc1nc(N)c2c(n1)NC(c1ccccc1)CC(c1ccc(Nc3nc(NCCO)nc(Nc4ccc(Cl)cc4)n3)cc1)=N2 (stereo not given),-70.1% (active)
2,COc1ccc(-c2nc(N)ncc2Oc2ccccc2OC)c(O)c1,-2.89% (active)
3,CCCCCCCCc1ccc(OCCOCC[N+](C)(C)CC)cc1 (tested in a mixture with another compound),-11.3% (active)
4,Cc1nc2oc3ccccc3c(=O)c2cc1C(=O)NCc1ccccc1,89.2% (inactive)
5,CCOC(=O)c1ccc2n1CCCc1cnc(NC(C)=O)nc1-2,96.1% (inactive)
6,Cc1nc(N)sc1C(=O)NCCO,96.8% (inactive)
7,Cc1ccc(CC#N)cc1C,104% (inactive)
8,Cn1c(=O)c2c(nc3n2CCN(CCc2ccc(OCCN4CCOCC4)cc2)C3)n(C)c1=O,97.9% (inactive)
9,CCOC(=O)c1c(C)oc2ncnc(N3CCN(C(=S)Nc4ccccc4)CC3)c12,85.2% (inactive)
10,CS(=O)(=O)c1ccc(-c2[nH]c3ccc(F)cc3c2/C=N/O)cc1,93.7% (inactive)
11,COC(=O)[C@]1(CCSC)N[C@H](c2cn(-c3ccccc3)nc2C)[C@@H]2C(=O)N(c3ccc(C)cc3)C(=O)[C@@H]21,127% (inactive)
12,O=C1C=CC(=O)N1c1cccc2c1CCCC2,95.1% (inactive)
13,COC(=O)c1c2c(c[n+]([O-])c1C)C(=O)C=CC2=O,-17.2% (active)
14,N#Cc1c(-c2ccccc2)c(C#N)c2c(C#N)c(N)nn2c1N,25.9% (inactive)
15,CN(C)c1ccc(/C=C(\C#N)c2cc3ccccc3n2C)cc1,31.8% (inactive)
